# According to PubChem BioAssay AID720633 (The Scripps Research Institute Molecular Screening Center, 2013):
# This is one part of the list. Values without a mark were called inactive.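 The calls were made as follows: active = inhibition above the cutoff, the mean of compounds lying between the control bounds plus 3 SD of those compounds (cut at about 17% in these data); inactive = the rest.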
# Target: Fibrinogen beta chain (Homo sapiens) (UniProt P02675)
# Assay: fibrin DD(E) probe displacement, second cyclic peptide – biochemical, fluorescence polarization, human fibrin, counter-screen for fibrin DD(E)-Tn7 binding project, confirmation (AID 720633);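 also: 0% = median of compound sample wells and 100% = excess unlabeled Aha-Tn7 peptide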
# Conditions: TRITC-Tn7 probe displacement, at 8.3 µM, active compounds read high
# Chain of Fibrinogen beta chain (Homo sapiens) (P02675 whole entry, looked up): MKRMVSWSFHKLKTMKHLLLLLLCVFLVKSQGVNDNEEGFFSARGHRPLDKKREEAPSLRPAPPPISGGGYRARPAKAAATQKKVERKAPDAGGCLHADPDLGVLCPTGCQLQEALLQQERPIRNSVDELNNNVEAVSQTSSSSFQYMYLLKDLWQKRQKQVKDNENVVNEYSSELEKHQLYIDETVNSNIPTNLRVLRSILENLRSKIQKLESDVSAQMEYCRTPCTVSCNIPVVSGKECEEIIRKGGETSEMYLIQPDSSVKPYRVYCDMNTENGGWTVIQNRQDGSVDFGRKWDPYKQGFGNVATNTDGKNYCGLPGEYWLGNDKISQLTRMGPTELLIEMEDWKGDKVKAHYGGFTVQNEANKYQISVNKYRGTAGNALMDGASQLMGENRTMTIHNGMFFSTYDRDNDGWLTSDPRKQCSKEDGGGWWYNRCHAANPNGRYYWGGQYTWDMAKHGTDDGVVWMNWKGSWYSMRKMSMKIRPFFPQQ
row,SMILES,inhibition [%]
1,C#CCNc1ccc(C(=O)OCC)cc1,4.2
2,O=C(NCc1ccccc1)c1cccc(NC(=O)C2CCCCC2)c1,0.56
3,CC(C)(C)c1cc(CN2CCN(CCC#N)CC2)cc(C(C)(C)C)c1O,0.66
4,CCOc1ccc(Nc2oc(Cc3ccccc3)nc2C#N)cc1,-10.1
5,Cc1cc2nc3c(=O)n(Cc4ccccc4)c(=O)[nH]c3nc2cc1N,-4.98
6,Oc1ccc2ccc3cccc[n+]3c2c1,-23.9
7,COc1cccc(N2CC(NS(=O)(=O)c3cccs3)CC2=O)c1 (stereo not drawn),-2.24
8,O=C(Nc1ccon1)c1sc2ccccc2c1Cl,-2.1
